In PubChem BioAssay (NCI):
This is part of a sample that, as a whole, favours compounds with a hit. Of some 83,000 tested, about 20% had one in any assay.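 Growth was measured after 48 h exposure to one concentration of compound in 96-well plates. Values under 10 count as active.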 Values without a mark were called inactive. Calls of active or inactive are those of the source.

Columns and labels:
Assay in all cases: NCI-60 one-dose screen, 48 h (100 = growth as untreated, 0 = no growth, -100 = all killed)
Conditions in all cases: 10 µM unless noted
[1] = test system: DU-145 prostate
[2] = test system: K-562 leukemia
[3] = test system: MALME-3M melanoma
[4] = test system: MDA-MB-231 breast
[5] = test system: RXF 393 renal
[6] = test system: SF-268 CNS
[7] = test system: SF-295 CNS
[8] = test system: SF-539 CNS
[9] = test system: UACC-257 melanoma
[10] = test system: M14 melanoma
[11] = test system: HCT-15 colon
[12] = test system: HT29 colon
[13] = test system: SNB-75 CNS
[14] = test system: SNB-19 CNS
[15] = test system: U251 CNS
[16] = test system: PC-3 prostate
[17] = test system: SK-MEL-5 melanoma
[18] = test system: UACC-62 melanoma
[19] = test system: LOX IMVI melanoma
[20] = test system: SK-MEL-28 melanoma

| SMILES | growth [1] | growth [2] | growth [3] | growth [4] | growth [5] | growth [6] | growth [7] | growth [8] | growth [9] | growth [10] | growth [11] | growth [12] | growth [13] | growth [14] | growth [15] | growth [16] | growth [17] | growth [18] | growth [19] | growth [20] |
| --- | --- | --- | --- | --- | --- | --- | --- | --- | --- | --- | --- | --- | --- | --- | --- | --- | --- | --- | --- | --- |
| COc1cc2c(c(OC)c1OC)C(=O)CC(c1cccc(C(=O)Nc3ccc(Br)cc3)c1)O2 (stereo not given) | 73% | 6.2% (active) | 70% | 50.8% | 66.5% | 64.2% | 63.6% | 82.8% | 74.7% | 57.7% | 57.9% | 75% | 51.1% | 80.2% | 83.4% | 5.38% (active) | 22.3% | 40.9% | 57.9% | 74.5% |
| N#Cc1c(-c2ccc(Cl)cc2)nc(NN=Cc2cccc(Cl)c2)nc1N1CCOCC1 | 76% | 35.1% | 131% | 90.6% | 61.4% | 90.3% | 102% | 79.1% | 100% | 84.6% | 35.4% | 40.4% | 80.1% | 104% | 78.9% | 73.5% | 92.5% | 98.1% | 85.5% | 106% |
| CN(C)CCOc1ccc(/C(=C(/CCCCCCCCCC[P+](c2ccccc2)(c2ccccc2)c2ccccc2)c2ccccc2)c2ccccc2)cc1 | -94.1% (active) | -39.3% (active) | -82.2% (active) | -83.4% (active) | -73.8% (active) | -72.1% (active) | -88.6% (active) | -88.9% (active) | -77.4% (active) | -79.6% (active) | -88.7% (active) | -68.5% (active) | -88.7% (active) | -92.1% (active) | -75% (active) | -86% (active) | -97.1% (active) | -82.7% (active) | -89.9% (active) | -94.1% (active) |
| O=C(Nc1ccc2c(c1)-c1ccccc1C2)C1CC(=O)N(c2ccc3c(c2)OCO3)C1 (stereo not given) | 52.1% [50 µM] | 57.5% [50 µM] | 58.1% [50 µM] | 59.9% [50 µM] | 56.6% [50 µM] | 69.2% [50 µM] | 47% [50 µM] | -60.7% [50 µM] (active) | 69.5% [50 µM] | 62.7% [50 µM] | 89.3% [50 µM] | 64.6% [50 µM] | -2.42% [50 µM] (active) | 46.4% [50 µM] | 19% [50 µM] | 33.1% [50 µM] | 56% [50 µM] | 44.3% [50 µM] | 63.1% [50 µM] | 33.4% [50 µM] |
| NCCCCCNc1noc(Cc2c[nH]c3cc(Br)ccc23)n1 | 2.36% (active) | 14.3% | 13.5% | 51.2% | -11.5% (active) | 54.1% | 7.26% (active) | -23% (active) | 54.8% | -26.3% (active) | 35.7% | 3.86% (active) | 0.268% (active) | 46.2% | 11.7% | 9.96% (active) | 9.74% (active) | 22.6% | 34.9% | 40.2% |
| CN(C)CC1C(=O)O[C@H]2[C@H]1CC/C(COC(=O)NCc1ccc(Cn3c(=O)sn(CCCI)c3=O)cc1)=C\CC[C@@]1(C)O[C@@H]21 (stereo not given in full) | -69.8% (active) | -0.241% (active) | -75.6% (active) | 60.4% | -87% (active) | 57.7% | 96.8% | 24.4% | -39.8% (active) | -56.7% (active) | 5.27% (active) | -80.4% (active) | 71.8% | 89.9% | 84.7% | 66.5% | 64.2% | 15.9% | -75.8% (active) | -80.3% (active) |
| COc1cc2c(c(OC)c1OC)CCC(c1cccc(C(=O)Nc3ccc([N+](=O)[O-])cc3)c1)O2 (stereo not given) | 57% | 21.8% | 68.3% | 37.1% | 69.8% | 59.3% | 39.8% | 76.2% | 50.9% | 30.7% | 54.5% | 64% | 66.7% | 56.7% | 57.7% | 27.1% | 15.4% | 31.4% | 52.9% | 61.9% |
| CCCNNC(=O)c1ccc(CNC(=O)/C=C/c2ccccc2)cc1 | 37% [2.5 µM] | 15% [2.5 µM] | 30.1% [2.5 µM] | 55.7% [2.5 µM] | 1.56% [2.5 µM] (active) | 52.6% [2.5 µM] | 33.3% [2.5 µM] | 44.2% [2.5 µM] | 24.1% [2.5 µM] | 29.9% [2.5 µM] | 50.4% [2.5 µM] | 10.8% [2.5 µM] | 71.7% [2.5 µM] | 54.5% [2.5 µM] | 37.7% [2.5 µM] | 43% [2.5 µM] | 28.8% [2.5 µM] | 7.16% [2.5 µM] (active) | 21.6% [2.5 µM] | 36% [2.5 µM] |
| O=C(/C=C/c1ccc(Cl)cc1)c1ccc(-n2cc(CN3CCN(c4cc5c(cc4F)c(=O)c(C(=O)O)cn5C4CC4)CC3)nn2)cc1 | 90.8% | 67.5% | 84.8% | 88.1% | 75% | 77.3% | 90.7% | 92.8% | 91.7% | 88.7% | 95.8% | 78.2% | 91.6% | 84.1% | 68.6% | 89% | 81.6% | 74.6% | 56.9% | 85.4% |
| COc1cc(-c2c(-c3ccccc3)c[nH]c2C(=O)NCCCO)c(OC)c2c1OCO2 | 111% | 86.5% | 108% | 88.8% | 93.5% | 99.4% | 101% | 104% | 106% | 105% | 107% | 106% | 92.9% | 97.5% | 104% | 99.1% | 99.1% | 93.7% | 99.5% | 107% |
| Cc1oc2ccc(O)c(CN3CCCCCC3)c2c1C(=O)Nc1ccc(C(F)(F)F)cc1 | 64.8% | 29.6% | 49.9% | 49% | 50.4% | 75.4% | 48.8% | 61.2% | 82% | 58.1% | 45.1% | 80.5% | 50.6% | 69.9% | 55.1% | 45.7% | 70% | 67.3% | 39.2% | 76.9% |
| COc1ccc(-c2ccc(-c3ccc(C(=N)N)o3)o2)cc1 | 6.23% (active) | -9.69% (active) | 57.1% | 8.3% (active) | 25.1% | 39.8% | 35.6% | 23% | 37.9% | 35.1% | -7.49% (active) | -9.08% (active) | 43.6% | 15.5% | -29.3% (active) | 25.5% | 25.6% | -61.1% (active) | -58.1% (active) | 71.1% |
| CS(=O)(=O)Nc1cc(-c2ccc3ncnc(Nc4cccc(Cl)c4)c3c2)cnc1Cl | 14.5% | 18.9% | -25.7% (active) | 7.96% (active) | -44% (active) | 13.9% | -22.6% (active) | -22% (active) | -3.23% (active) | -2.15% (active) | 4.71% (active) | 2.65% (active) | -10.4% (active) | 18% | -2.63% (active) | -2.27% (active) | -95.6% (active) | -23.6% (active) | -35.5% (active) | 5.51% (active) |
